Cruzain noTriton = blocks cruzain activity in detergent-free assay | P25779 | purified cruzain, Z-FR-AMC fluorescence, no detergent | Potency, µM, inactives show max response, negative = inhibition, actives largely listed as inhibitors | 200,000 tested, 2.3% active;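 also: plate controls were enzyme without inhibitor for no effect and buffer without enzyme for full effect; nearly all actives have a fitted effect of over 40% in size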
Target sequence (P25779 123-467 limits assumed): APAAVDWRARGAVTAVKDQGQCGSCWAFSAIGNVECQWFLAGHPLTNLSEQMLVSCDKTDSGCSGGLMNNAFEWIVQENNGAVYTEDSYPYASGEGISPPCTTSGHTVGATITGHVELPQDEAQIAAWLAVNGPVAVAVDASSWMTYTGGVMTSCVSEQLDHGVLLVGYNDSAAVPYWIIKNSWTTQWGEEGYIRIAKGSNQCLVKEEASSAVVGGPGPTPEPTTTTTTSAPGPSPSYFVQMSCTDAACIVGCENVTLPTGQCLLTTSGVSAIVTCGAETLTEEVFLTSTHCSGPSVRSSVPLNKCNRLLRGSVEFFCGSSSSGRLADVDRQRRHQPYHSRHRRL
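Purified cruzain at 1.5 nM, pre-incubated 15 min with compound at room temperature in 100 mM sodium acetate pH 5.5, 5 mM DTT, 0.00005% Triton X-100. Reaction started with 2 uM Z-FR-AMC; AMC fluorescence increase over 60 s gives rate.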
Cruzain inh Det = inhibitors of Trypanosoma cruzi cruzain with detergent; AID 1478; purified cruzain, Z-FR-AMC fluorescence, 0.01% Triton; 200,000 tested, 0.43% active; P25779; Potency, µM, for inactives: max response, negative = inhibition, actives largely listed as inhibitors;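 also: plate controls were neutral wells for no effect and buffer without enzyme for full effect; nearly all actives have a fitted effect of over 40% in size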
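Enzyme 1.5 nM, Z-FR-AMC 2 uM, NaOAc 100 mM pH 5.5, DTT 5 mM, Triton X-100 0.01%; 15 min RT compound preincubation; kinetic ex360/em450, 60 s delta.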
* = called active by the depositor; ? = inconclusive. Compounds with a hit are over-represented: about 2.5% of the library has one in this group of screens. Calls follow the shape of the dose curve; as a rule, active = well fitted curve in the direction sought with a large enough effect; inconclusive = small, poorly fitted or top-dose-only effect, or another doubt; inactive = no such curve, though single readings can be large; an effect the other way counts as inactive or inconclusive. Potency is read from the fitted curve at half-maximal effect.

SMILES | Cruzain noTriton | Cruzain inh Det
Nc1ccc2ncccc2c1 | -7% | 2%
COc1ccc(COc2cc(-c3cccc(OC)c3)nc3ccc(NC(=O)c4ccc(Cl)cc4)cc23)cc1 | 2.8µM* | 1%
CCn1cc(C(=O)NCCCOC(C)C)c(=O)c2cc(S(=O)(=O)N(C)C3CCCCC3)ccc21 | ? | -5%
COc1ccc(C)cc1Nc1nc(-c2c[nH]c3ccccc23)cs1 | 16µM* | -3%
O=C(Oc1ccc2c(=O)c(Oc3ccc4ccccc4c3)coc2c1)c1cncc(Br)c1 | 3.2µM* | 5%
CC(=O)Nc1cccc(-c2csc(Nc3ccc(C)cn3)n2)c1 | 9% | -19%
Cc1cccc(N2CCN(C(=O)C3CCN(S(=O)(=O)c4cn(C)cn4)CC3)CC2)c1C | ? | 1%
COc1ccc(/C=C/c2nnc(NC(=O)COc3cccc(C)c3)s2)cc1 | 13µM* | 2%
O=C(COC(=O)c1ccc(Cl)c(S(=O)(=O)N2CCN(c3ccc(F)cc3)CC2)c1)Nc1cccc(Cl)c1 | 13µM* | -4%
Cc1ccc(-c2csc(N(CC3CCCO3)C(=O)c3ccco3)n2)cc1 (configuration not stated) | 11% | -7%
COCCCNC(=O)C(Cc1ccccc1)NS(=O)(=O)c1ccc2c(c1)c(=O)n(C)c(=O)n2C (configuration not stated) | -8% | 1%
Cc1ccc(CNC(=O)CN2C(=O)CSc3c2c(C)nn3-c2ccccc2)cc1 | -15% | -3%
CCOc1ccc(CCNC(=O)c2cc3c(s2)-c2c(C)cccc2OC3)cc1 | 4% | 0%
COc1cccc(NC(=O)CSc2nc3c(c(-c4ccco4)c2C#N)CCCC3)c1 | 6.3µM* | 6%
COc1cccc(NS(=O)(=O)c2ccc3[nH]cc(C(=O)NC4CC4)c(=O)c3c2)c1 | -5% | -10%
CCCn1c2c(c(O)c(C(=O)NCc3ccccc3)c1=O)CCCC2 | -1% | -3%
O=C(CSc1nc2ccccc2[nH]1)N1c2ccccc2Sc2ccccc21 | -3% | -6%
O=C(CN1C(=O)C2(SCC(=O)N2c2ccc(F)c(F)c2)c2ccccc21)Nc1ccccc1F (configuration not stated) | -27% | -8%
CCOc1ccc(-c2cc(CCCC(=O)NCCc3ccc(SC)cc3)no2)cc1 | -13% | -1%
CCOC(=O)N1C2C=C(C)[C@@H]2[C@@H]2CC(=O)N21 (some centres not stated) | 13µM* | 14µM*
CCCCCCCCNc1nc(Cl)nc(NCc2ccco2)n1 | 16µM* | -2%
COc1cccc(Nc2nc(-c3sc(NC(=O)c4ccccc4)nc3C)cs2)c1 | ? | 1%
Cn1cc(S(=O)(=O)N2CCCCCC2)cc1C(=O)NCc1ccc(Cl)cc1 | -6% | -26%
CCOC(=O)CNC(=O)c1ccc2c(c1)OCCO2 | -4% | 8%
O=C(N/N=C/c1c(O)n(CCC2=CCCCC2)c(=O)[nH]c1=O)c1ccccc1 | 25µM* | 3%
SMILES | Cruzain noTriton | Cruzain inh Det
COc1ccc(C2c3cc(OC)c(OC)cc3Cc3c4cc(OC)c(OC)cc4cc[n+]32)cc1OC (configuration not stated) | -8% | -2%
Cc1ccc(NC(=O)c2cccc3c(=O)c4c([nH]c23)CCCC4)c(C)c1 | 8% | -5%
COc1ccccc1-n1c(SCC(=O)Nc2ccc(C)cc2)nc(O)cc1=O | 5% | -3%
Cc1cc(C(=O)CSc2nnc(-c3ccco3)o2)c(C)n1-c1ccc2c(c1)OCCO2 | 10µM* | -4%
Cc1cccc(Cn2c(SCc3ccc(C(=O)NCc4cccs4)cc3)nc3ccncc32)c1 | ? | -7%
CCOc1ccc(NC(=O)Nc2cc3c(cc2N2CCCCC2)n(C)c(=O)n3C)cc1 | -5% | -7%
CC(Sc1nnc(NCc2ccccc2)s1)C(=O)Nc1ccc2c(c1)C(=O)c1ccccc1C2=O (configuration not stated) | 32µM* | -9%
CC(/C=N/Nc1nnc2c(n1)[nH]c1ccccc12)=C\c1ccco1 | 10µM* | -2%
Cc1ccc(-c2nnc(Nc3cccc(Cl)c3)c3ccccc23)cc1S(=O)(=O)N1CCOCC1 | 3% | -3%
CCCCc1cc(=O)oc2c(CN3CCCC3)c(O)c(Cl)cc12 | ? | 28µM*
O=c1c2ccccc2nc(SCc2ccc([N+](=O)[O-])cc2)n1-c1ccc(Cl)cc1 | 13µM* | -2%
Cc1ccc(N(C)C(=O)Cn2nc(Cc3ccncc3)c3ccccc3c2=O)cc1C | 1% | -2%
Cc1ccccc1NC(=O)/C(=C/c1ccccc1)c1ccccc1 | -5% | -1%
COc1ccc(OC)c(Nc2nc(-c3sc(NC(=O)c4ccccc4)nc3C)cs2)c1 | ? | 6%
O=C(CCc1ccccc1)N/N=C/c1cc(Br)ccc1O | 20µM* | -5%
O=C(NCc1ccccc1)N1CCc2c(sc3c2CCCC3)C1c1ccccc1 (configuration not stated) | ? | -2%
CCOc1ccccc1OCC(=O)Nc1ccc(N2CCCCC2)cc1 | -5% | 2%
Cc1cc(C)nc(SCc2ccc(C(=O)N/N=C/c3cccc(O)c3O)cc2)n1 | 4% | -6%
O=c1c2sc3ccccc3c2n(Cc2cccc(Cl)c2)c(=O)n1Cc1ccccc1 | ? | -1%
CCc1ccc(NC(=O)N2CCN(Cc3nc4ccc(C)cc4o3)CC2)cc1 | ? | -2%
CCOc1ccc(Cl)cc1S(=O)(=O)N1CCN(c2ccc(F)cc2)CC1 | 0% | -4%
Cc1[nH]c2ccccc2c1C(=O)CSc1nc2cc(S(=O)(=O)N3CCCCC3)ccc2o1 | 25µM* | 1%
COc1ccc(/C=C/C(=O)Oc2cccc(/C=N/NC(=O)COc3c(C)cccc3C)c2)cc1 | 16µM* | 7%
COc1ccc(-c2nnc(SCC(=O)N(C)Cc3ccccc3)o2)cc1OC | ? | -9%
COc1ccc(N=C2SC(CC(=O)Nc3ccc(OC)cc3OC)C(=O)N2C)cc1 (configuration not stated) | ? | -4%
SMILES | Cruzain noTriton | Cruzain inh Det
O=C(N/N=C/c1cn(-c2ccccc2)nc1-c1ccccc1)c1ccco1 | 4% | -10%
COc1cc(NC(=S)NC(=O)c2ccc(F)cc2)ccc1NC(=O)c1ccco1 | ? | 2%
Cc1ccc(NC(=O)c2ccc(CNS(=O)(=O)c3ccc4c(c3)C(C)(C)C(=O)N4C)cc2)cc1C | 14% | -3%
Cn1c(=O)c(=O)n(C)c2cc(S(=O)(=O)N3CCCC3C(=O)Nc3cccc(F)c3)ccc21 (configuration not stated) | -11% | -5%
COc1ccc(C(=O)Nc2ccc(-c3cc(C(F)(F)F)nn3-c3ccccc3)cc2)cc1OC | 17% | -2%
Cc1ccc(CNS(=O)(=O)c2c(C(=O)N3CCC(C)CC3)c(C)n(C)c2C)cc1 | 2% | 0%
Oc1cccc(C(Nc2ccccn2)c2ccc3cccnc3c2O)c1Cl (configuration not stated) | ? | -5%
CCc1ccccc1NC(=O)CN(Cc1ccccc1)S(=O)(=O)c1ccc2nc(C)sc2c1 | 1% | -2%
